Assay outcomes deposited in PubChem BioAssay by several laboratories.
H9c2 protect: modulators protecting cardiomyocytes from myocardial damage | 360,000 tested, 0.63% active | protection from H2O2 cell death, % at 20 µM | AID 588492 | H9c2 cardiomyocytes, H2O2 injury protection, ATPLite, 2 h;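 active = compounds giving at least 50% protection of heart cells from peroxide-induced death in the single-dose screen, raw or plate-pattern-corrected value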
Mot1-301 SUMO: inhibitors of SUMOylation pathway: yeast Mot1-301 growth rescue | S. cerevisiae Mot1-301 growth rescue, ATP luminescence, 38.5C; percent above DMSO median, 100 means doubled | growth rescue, % at 18.8 µM | 320,000 tested, 1% active | AID 2716;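 active = every valid replicate shows activation above 250% relative to neutral control wells; inactive = the rest, any valid replicate at or below 250%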
AI-2 QS modul: modulators of Vibrio harveyi AI-2 quorum sensing system; Vibrio harveyi JMH597 AI-2 luminescence/OD600 ratio, 9 h; active compounds read low; strain lacks LuxN and CqsS sensors; 0 = neutral-control median; activity change, % at 7.5 µM; 300,000 tested, 0.4% active; AID 2094; in the data active = activity change below about -75%, passing the limit was not always enough; inconclusive = no clear call, values can overlap the other calls;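 also: luminescence divided by OD600 gain over 9 h not by final OD600 alone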
NTR1 agonist: agonists of human neurotensin receptor NTR1; P30989; NTR1-U2OS beta-arrestin-GFP spot imaging, agonist mode; activation, % at 20 µM; 330,000 tested, 0.17% active; AID 493036;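 active = activation at or above 40% of the spot to cytoplasm intensity ratio, with at least 20 cells analyzed; inconclusive = wells under 20 cells, flagged as cytotoxic or low count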
Target sequence (P30989 whole entry, looked up): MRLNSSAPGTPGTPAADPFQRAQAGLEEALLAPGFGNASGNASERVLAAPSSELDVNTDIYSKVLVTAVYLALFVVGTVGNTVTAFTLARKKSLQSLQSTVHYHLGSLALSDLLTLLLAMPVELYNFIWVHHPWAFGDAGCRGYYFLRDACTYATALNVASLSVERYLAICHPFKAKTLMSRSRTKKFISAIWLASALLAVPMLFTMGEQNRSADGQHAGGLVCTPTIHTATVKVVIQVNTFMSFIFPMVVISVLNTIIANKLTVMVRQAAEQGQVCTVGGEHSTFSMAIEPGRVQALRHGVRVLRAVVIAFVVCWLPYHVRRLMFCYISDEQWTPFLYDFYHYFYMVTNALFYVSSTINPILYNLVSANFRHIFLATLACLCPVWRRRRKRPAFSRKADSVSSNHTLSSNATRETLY
NR3A LBD binder: modulators (binders) of human NR3A ligand-binding domain. AID 1259313. NR3A LBD differential scanning fluorimetry, Tm shift; 0% = protein alone, 100% = glycine-bound protein. 340,000 tested, 2.5% active. Tm shift relative to glycine control, % at 25 µM;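 active = melting temperature shift of at least 10% of the positive control shift, at one fixed dose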
AHR act: activators of human aryl hydrocarbon receptor; activation, % at 5 µM; AID 2796; 320,000 tested, 2.5% active; AHR-responsive luciferase reporter cells, luminescence; in the data active = activation above about 47%
JMH597 growth rt: retest: inhibitors of Vibrio harveyi JMH597 growth. 750 tested, 1% active. growth inhibition, % at 7.5 µM. OD600 absorbance, 9 h; lacks LuxN and CqsS sensors. shares compounds with AI-2 QS modul;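 active = every replicate shows growth inhibition above 50%; inconclusive = at least half, but not all, replicates pass that cutoff; inactive = fewer than half of replicates pass it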
BB721 lum counter: retest counter-screen: BB721 constitutive quorum sensing luminescence decrease. shares compounds with AI-2 QS modul. inhibition, % at 7.5 µM. Vibrio harveyi BB721 luminescence, 9 h. 750 tested, 95% active;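 active = inhibition above about 80% in every replicate, not just on average, limit read from the data; inconclusive = at least half of replicates past the limit, but not all; inactive = fewer than half of replicates past the limit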
BB721 growth: retest Vibrio harveyi BB721 growth inhibition. AID 2728. OD600 absorbance, 9 h. shares compounds with AI-2 QS modul. 750 tested, 3% active. growth inhibition, % at 7.5 µM;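 active = every replicate shows growth inhibition above 50%; inconclusive = at least half but not all replicates above 50% inhibition; inactive = under half of replicates above 50% inhibition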
AI-2 QS JMH597: Vibrio harveyi AI-2 signaling luminescence modulation – JMH597 strain, confirmation; shares compounds with AI-2 QS modul; 750 tested, 97% active; inhibition, % at 7.5 µM; Vibrio harveyi JMH597 AI-2 quorum sensing luminescence, 9 h; luxN and CqsS knockout, AI-2 only; AID 2736;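 active = every replicate shows more than 75% inhibition of signal versus neutral control wells; inconclusive = half to three quarters of replicates exceed 75% inhibition; inactive = fewer than half of replicates exceed 75% inhibition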
Of the large screens only hits and unclear results are named; the others gave an inactive call (follow-up assays come after a bar, where shown). Only some compounds are listed: those with a hit (about 6.2% of all), similar ones and a draw of the others.

CCc1ccccc1C1=CC(=O)C[C@H](c2ccc(OC)cc2)C1	none (no result: AI-2 QS modul)
CC(C)NC(=O)NC(=O)CSc1nnc(-c2c[nH]c3ccccc23)o1	none
Cc1cc(C)n(C(C)CC(=O)Nc2ccc(-c3ccno3)cc2)n1 (centres undefined)	none
Cc1ccc2sc(NC(=O)CN3C(=O)c4ccccc4C3=O)nc2c1C	AI-2 QS modul -95 | JMH597 growth rt inactive | BB721 lum counter 95 | BB721 growth inactive | AI-2 QS JMH597 97
Cc1cccc2sc(NC(=O)CN3C(=O)c4ccccc4C3=O)nc12	AI-2 QS modul -84 | JMH597 growth rt inactive | BB721 lum counter 94 | BB721 growth inactive | AI-2 QS JMH597 97
Cc1cccc(NC(=O)/C(C#N)=C/c2ccc(Cl)cc2)n1	none
O=C(C1CCCO1)N(c1cccc(Cl)c1)C1C=CS(=O)(=O)C1 (centres undefined)	none
COc1ccc(/C=N/NC(=O)Cn2cnc3ccccc3c2=O)cc1OC	AI-2 QS modul -91 | JMH597 growth rt inactive | BB721 lum counter 97 | BB721 growth inactive | AI-2 QS JMH597 98
COc1cc(/C=N/NC(=O)Cn2nnc3ccccc32)ccc1O	AI-2 QS modul -87 | JMH597 growth rt inactive | BB721 lum counter 94 | BB721 growth inactive | AI-2 QS JMH597 96
CCOC(=O)c1cccc(NC(=S)NCc2ccc(C)cc2)c1	AI-2 QS modul -85 | JMH597 growth rt inactive | BB721 lum counter 89 | BB721 growth inactive | AI-2 QS JMH597 91
COc1ccc(/C=C/C(=O)Oc2cc(O)cc(O)c2)cc1	AI-2 QS modul -95 | JMH597 growth rt inactive | BB721 lum counter 98 | BB721 growth inactive | AI-2 QS JMH597 99
Cc1ccc(CNC(=O)Nc2cccc(C)c2)cc1	AI-2 QS modul -90 | JMH597 growth rt inactive | BB721 lum counter 99 | BB721 growth inactive | AI-2 QS JMH597 99
Nn1c(SCC(=O)Nc2ccc(OC(F)F)cc2)nnc(Cc2ccccc2)c1=O	AI-2 QS modul -92 | JMH597 growth rt inactive | BB721 lum counter 96 | BB721 growth inconclusive | AI-2 QS JMH597 97
CC(OC(=O)CC1CCCC1)C(=O)Nc1ccc(S(N)(=O)=O)cc1 (centres undefined)	none
COc1ccc(NC(=O)C2CSC(C)(C)N2C=O)cc1 (centres undefined)	AI-2 QS modul -89 | JMH597 growth rt inactive | BB721 lum counter 96 | BB721 growth inactive | AI-2 QS JMH597 97
Fc1ccc(-n2c(-c3ccco3)nc3nc4ccccc4nc32)cc1	none (no result: Mot1-301 SUMO)
COc1ccc(N=C2NC(=O)/C(=C\C=C\c3ccccc3)S2)cc1	none
CCc1ccc(CNc2ccc3c(c2)ncn3C)cc1	AI-2 QS modul -91 (no result: Mot1-301 SUMO) | JMH597 growth rt inactive | BB721 lum counter 96 | BB721 growth inactive | AI-2 QS JMH597 98
COc1cc(/C=N\NC(=O)Cn2nnc3ccccc32)cc(OC)c1OC	AI-2 QS modul -87 | JMH597 growth rt inactive | BB721 lum counter 93 | BB721 growth inactive | AI-2 QS JMH597 96
Cc1ccc(C(=O)Nc2nccs2)cc1	none
C=CCNC(=O)Nc1ccc2oc(C)nc2c1	none
COc1ccc(CCNC(=O)CN2C(=O)C(=O)N(C3CCCC3)C2=O)cc1OC	none (no result: AI-2 QS modul)
O=C(COC(=O)c1ccc(Br)o1)Nc1nc2ccccc2s1	AI-2 QS modul inconclusive | JMH597 growth rt inactive | BB721 lum counter 93 | BB721 growth inactive | AI-2 QS JMH597 95
CCS(=O)(=O)c1ccc2oc(Nc3cccc(OC)c3)nc2c1	AI-2 QS modul inconclusive (no result: Mot1-301 SUMO) | JMH597 growth rt inactive | BB721 lum counter 82 | BB721 growth inactive | AI-2 QS JMH597 88
c1ccc(Cn2cc(-c3ccccc3)cn2)cc1	none (no result: AI-2 QS modul)
Cc1cc(NS(=O)(=O)c2ccc(NC(=O)c3ccc([N+](=O)[O-])cc3)cc2)nc(C)n1	none (no result: Mot1-301 SUMO, AI-2 QS modul, NTR1 agonist, NR3A LBD binder, AHR act)
Cc1nc(C)c(C(=O)Nc2ccc(Oc3ccccc3)cc2)o1	AI-2 QS modul -83 | JMH597 growth rt inactive | BB721 lum counter 91 | BB721 growth inactive | AI-2 QS JMH597 94
CC(OC(=O)Cc1n[nH]c(=O)c2ccccc12)C(=O)Nc1ccc(S(N)(=O)=O)cc1 (centres undefined)	none (no result: Mot1-301 SUMO, AI-2 QS modul, AHR act)
O=C(NCCc1cscn1)C1CCC(=O)N(Cc2ccc(Cl)cc2)C1 (centres undefined)	none
Cc1ccc(/C=C(\CCC(=O)O)c2nc3ccccc3s2)cc1[N+](=O)[O-]	none
Cc1ccc(CNC(=O)/C=C/c2cccs2)cc1	AI-2 QS modul -96 | JMH597 growth rt inactive | BB721 lum counter 99 | BB721 growth inactive | AI-2 QS JMH597 99
COc1ccc(NC(=O)c2ocnc2C)cc1OC	none
O=C(NCc1ccc(Cl)cc1)C(=O)c1c[nH]c2ccccc12	AI-2 QS modul -89 | JMH597 growth rt inactive | BB721 lum counter 97 | BB721 growth inactive | AI-2 QS JMH597 98
CN(C)S(=O)(=O)c1cccc(NC(=O)Cn2cnc3ccccc3c2=O)c1	AI-2 QS modul -88 | JMH597 growth rt inactive | BB721 lum counter 96 | BB721 growth inactive | AI-2 QS JMH597 97
CCN(CC)c1ccc2c(C)c(CO)c(=O)oc2c1	none
CCCOc1ccc(N2C(=O)CC(SCCN)C2=O)cc1 (centres undefined)	AI-2 QS modul -87 | JMH597 growth rt inactive | BB721 lum counter 95 | BB721 growth inactive | AI-2 QS JMH597 96
c1ccc(NCCCNc2ccccc2)cc1	AI-2 QS modul -81 | JMH597 growth rt inactive | BB721 lum counter 93 | BB721 growth inactive | AI-2 QS JMH597 93
O=C(COC(=O)c1ccc(F)c(S(=O)(=O)N2CCOCC2)c1)Nc1ccc2[nH]c(=O)[nH]c2c1	none (no result: AI-2 QS modul)
O=C(Cn1cnc2ccccc2c1=O)Nc1ccc(S(=O)(=O)N2CCOCC2)cc1	AI-2 QS modul -94, AHR act 47 | JMH597 growth rt inactive | BB721 lum counter 99 | BB721 growth inactive | AI-2 QS JMH597 99
CCCS(=O)(=O)NC(=O)C1(C)CCCN(C(=O)c2ccc3ccccc3n2)C1 (centres undefined)	none (no result: Mot1-301 SUMO, AI-2 QS modul, NTR1 agonist, NR3A LBD binder, AHR act)
CCN(CC)S(=O)(=O)c1ccc(NC(=O)Cn2cnc3ccccc3c2=O)cc1	AI-2 QS modul -94 | JMH597 growth rt inactive | BB721 lum counter 99 | BB721 growth inactive | AI-2 QS JMH597 99
O=C(O)c1ccc(CNC(=O)c2ccccc2NC(=O)c2cccc([N+](=O)[O-])c2)cc1	none
O=C(O)CCCn1c(O)c(C=C2N=c3ccccc3=N2)sc1=S	none
